ALOX12 inh = ALOX12 (human) lipoxygenase inhibition; P18054; purified 12hLO, xylenol orange hydroperoxide absorbance; Potency, µM (titrated, usually from 108 µM), for inactives: at the top dose activity change, negative = inhibition, most hits filed as inhibitors; hit rate 1.1% among 580,000; AID 1671190; further: on the % scale 0 is the no-effect control and ±100 the full control effect
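Hydroperoxide product was detected by ferrous iron/xylenol orange as the 573 to 405 nm absorbance ratio. Arachidonic acid at 40 uM (final) was turned over for 30 min at room temperature by 150 nM human 12hLO, pH 7.0 Hepes buffer, after 15 min compound preincubation.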
GLS inhibitor = glutaminase GLS (human) inhibition. O94925. GLS enzymatic activity, qHTS titration. Potency, µM (top dose mostly 45.5 µM), for inactives: at the highest dose activity change, negative = inhibition, hits mostly inhibitors. hit rate 0.21% among 410,000. AID 624170; further: on the % scale 0 is the no-effect control and ±100 the full control effect
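Compounds were pin-transferred onto hKGA, after which L-glutamine (1 mM solution) and a detection mix of glutamate oxidase, HRP and Amplex Red were added. Initial and 30 min RT fluorescence reads were collected.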
GLP-1R agonist = agonists of human GLP-1 receptor | Potency, µM (doses to about 45.6 µM), for inactives: at the top dose activation, most hits filed as activators | HEK293 GLP-1R CRE-luciferase, luminescence, 4-6 h; cells express a hypersensitive GLP-1R form | AID 624172 | hit rate 0.007% among 380,000; further: % of control where 0% means no effect
Target sequence (P43220 whole entry, looked up): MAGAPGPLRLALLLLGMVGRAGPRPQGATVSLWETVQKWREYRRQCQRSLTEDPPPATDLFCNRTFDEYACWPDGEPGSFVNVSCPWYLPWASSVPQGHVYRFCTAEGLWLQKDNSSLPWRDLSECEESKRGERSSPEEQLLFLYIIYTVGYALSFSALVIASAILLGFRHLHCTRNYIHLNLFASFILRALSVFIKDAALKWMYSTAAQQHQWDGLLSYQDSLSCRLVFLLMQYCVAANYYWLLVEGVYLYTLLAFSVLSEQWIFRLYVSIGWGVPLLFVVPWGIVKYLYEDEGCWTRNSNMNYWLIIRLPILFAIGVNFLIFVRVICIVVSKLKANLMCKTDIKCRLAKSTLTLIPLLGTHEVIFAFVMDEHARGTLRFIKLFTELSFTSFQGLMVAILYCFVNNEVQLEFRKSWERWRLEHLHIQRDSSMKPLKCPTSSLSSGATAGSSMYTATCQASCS
Glioma ERSR ind = induces the endoplasmic reticulum stress response in human glioma cells; U87-MG GRP78 promoter luciferase reporter, 16 h; Potency, µM, for the others: at the highest dose activation, usual class: activators; hit rate 0.02% among 420,000; further: series mostly up to about 76 µM; % of control where 0% means no effect; nearly all actives have a fitted effect of over 35% in size
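Stably transfected U87-MG human glioma cells carrying a GRP78-based luminescent sensor were seeded at 1000 cells/well, pin-dosed with compounds and incubated 16 h. Luciferase reagent was then added, and end-point luminescence was read after 10 min at room temperature.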
GLP-1R inv ag = GLP-1 receptor (human) inverse agonism. P43220. HEK293 GLP-1R CRE-luciferase, luminescence, 24 h; GLP-1R form is constitutively active. Potency, µM (titrated, usually from 38.3 µM), inactives show top-dose activity change, negative = inhibition, usual class: inhibitors. hit rate 1.6% among 410,000; further: on the % scale 0 is the no-effect control and ±100 the full control effect; nearly all actives have a fitted effect of over 55% in size
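Assay principle: reduced luminescence from a cAMP-responsive reporter in HEK293 cells co-expressing a constitutively active GLP-1R. Conditions: 24 hr compound incubation, 37 deg C, 5% CO2.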
PTHR1 ag = PTHR1 (human) receptor agonism. HEK293 GP2 PTHR1 cells, GloSensor cAMP luminescence, 1 h. Potency, µM (series often up to 115 µM), for inactives: at the top dose activation, hits mostly activators. hit rate 0.075% among 410,000. AID 743266; further: nearly all actives have a fitted effect of over 55% in size
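HEK-293-derived GP2 cells expressing PTHR1 and a GloSensor cAMP reporter, 3,000/well, plated overnight, given luciferin plus IBMX (each 0.5 mM as added) for 1 h at 37 °C, then compound for 1 h at 37 °C. Luminescence was read after 15 min at room temperature.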
An asterisk follows results filed as active; i = inactive; ? = inconclusive; nt = not tested or not shown; [ ] = dose if it differs, or a comment. Compounds with a hit are over-represented: about 2.3% of the library has one in this group of screens. The call rests on the fitted dose curve; in most records, active means well fitted curve in the direction sought with a large enough effect; inconclusive means small, poorly fitted or top-dose-only effect, or another doubt; inactive means no such curve, though single readings can be large; an effect the other way counts as inactive or inconclusive. Potency means the concentration at half of the fitted maximal effect.

SMILES | ALOX12 inh | GLS inhibitor | GLP-1R agonist | Glioma ERSR ind | GLP-1R inv ag | PTHR1 ag
Cc1cc(N2CCN(c3ccc([N+](=O)[O-])c4cccnc34)CC2)c2ccccc2n1 | nt | -8.0% | 0.3% | -2.3% | -2.9% | i
CCCC(c1nnnn1CC1CCCO1)N1CCN(c2cc(Cl)ccc2C)CC1 (configuration not stated) | ? | -12.1% | 19.6% | -6.0% | 8.91µM* | i
CC(=O)NCCNc1ncnc2ccc(-c3ccccc3Cl)cc12 | 31.6µM* | nt | nt | -1.6% | nt | nt
S=C(NCCc1ccccc1)Nc1ccc(Cl)cc1NC(=S)NCCc1ccccc1 | 17.8µM* | nt | nt | nt | nt | nt
COC(=O)c1cc(Sc2cccc(Cl)c2Cl)ccn1 | ? | -13.9% | 11.0% | -1.7% | ? | i
Clc1nssc1=Nc1nncs1 | 4.47µM* | ? | -4.0% | -5.0% | 18.3% | i
O=S(=O)(NCC(Nc1ccc(Cl)cc1)c1ccccc1)c1ccc(Cl)cc1 (configuration not stated) | -5.8% | 9.7% | -53.7% | -14.5% | ? | i
CCCNC(=O)CN(C)C(=O)NC(c1ccc(C(C)C)cc1)C(C)C (configuration not stated) | 66.5% | nt | nt | nt | nt | nt
CCCC[C@H](CC(=O)c1ccccc1)[C@@H](OC(C)=O)C(=O)Oc1c(C(C)C)cccc1C(C)C | ? | 1.6% | -2.8% | -3.7% | 3.55µM* | -8.4%
COc1ccc(NC(=S)NC(=O)/C=C/c2ccco2)c(OC)c1 | 35.5µM* | 11.3% | 8.5% | -2.6% | 20.9% | -12.6%
COC(=O)c1ccccc1NC(=O)Cn1nc(C(F)(F)F)c2c1CCCC2 | -7.9% | 5.4% | nt | -2.1% | 11.2µM* | -85.4%
NC(=NCCc1c[nH]c2ccccc12)NC(=O)c1ccc(Cl)cc1 | 39.8µM* | 10.2% | -2.3% | 3.4% | ? | -79.4%
Cc1cc(/C=C(\C#N)c2nc3ccccc3s2)cc2c1OC(C)C2 (configuration not stated) | -1.7% | nt | nt | nt | nt | nt
Cc1cccc(-c2ccc3c(c2)C2CC3CCN2C(=O)OCc2ccccc2)c1 (configuration not stated) | ? | -4.4% | 0.8% | 1.1% | ? | -0.1%
O=C1NC(=S)SC1=Cc1ccc(F)cc1 | ? | 23.2% | -19.0% | 0.5% | -14.2% | -31.8%
O=C(Nc1cccc(-c2nc3ccccc3[nH]2)c1)c1ccco1 | -5.1% | 2.3% | 16.8% | 5.3% | 13.4% | -1.5%
CCOC(=O)c1sc(NC(=O)CCN2CCN(C)CC2)c(C(=O)OCC)c1C | -2.7% | 4.4% | 13.7% | -3.6% | 11.0% | i
CC1CCCN(C(=O)c2ccc(OC3CCN(CCc4ccccc4)CC3)cc2)C1 (configuration not stated) | 17.5% | 18.2% | 2.6% | -4.3% | 8.91µM* | -15.7%
CCOC(=O)c1c(NC(=O)C(=O)NCc2ccccc2)sc2c1CC(C)(C)OC2 | 15.8% | nt | nt | nt | nt | nt
O=C(NC1CCCCC1)C(C1CC1)n1c(=O)c(-c2ccco2)nc2ccccc21 (configuration not stated) | ? | nt | nt | nt | 3.5% | -24.9%
S=C(NCCSCc1ccccc1Cl)Nc1ccccc1 | 35.5µM* | 17.8% | 0.0% | -4.9% | ? | -22.0%[57.5 µM]
COc1ccc(-c2nc(NC(=O)c3ccc(C)cc3)n[nH]2)cc1OC | 8.6% | nt | nt | nt | nt | nt
COc1cccc(NCc2cc(=O)n3[nH]c(-c4ccc(C)cc4)nc3n2)c1 | 39.8µM* | nt | nt | nt | nt | nt
COC(=O)c1cc(NCc2c(F)cccc2Cl)ccc1N1CCOCC1 | 16.4% | 37.3% | 4.7% | -1.9% | -8.8% | 2.51µM*
CCCCc1ccc(NC(=S)Nc2ccc(Nc3ccc(OC)cc3)cc2)cc1 | 35.5µM* | 13.3% | -2.9% | 3.4% | ? | 6.4%
SMILES | ALOX12 inh | GLS inhibitor | GLP-1R agonist | Glioma ERSR ind | GLP-1R inv ag | PTHR1 ag
O=C(COC(=O)c1c2c(nc3ccccc13)/C(=C\c1ccco1)CC2)NC1CCCC1 | 7.08µM* | ? | -6.8% | 4.3% | ? | -13.0%
COCCNC(=S)NCc1cccc(CNC(=S)NCCOC)c1 | -17.2% | nt | nt | nt | nt | nt
COc1cc(NC(=O)CN2C(=O)C(c3ccc(C)cc3)=NC23CCCCC3)cc(OC)c1 | ? | 0.6% | nt | nt | 10µM* | -1.7%
c1ccc(CO/N=C(\c2ccc(C3CC3)nc2)C2CC2)cc1 | 2.9% | -8.6% | -1.8% | 4.1% | 7.94µM* | -24.5%
CCc1nc2c(OCCC3CCCCC3)cccn2c1N(C)C(=O)c1ccc(C)cc1 | 44.7µM* | 0.3% | -0.9% | 5.0% | ? | -11.7%
O=c1c(-c2ccccc2)coc2cc(OCc3cccc4ccccc34)ccc12 | -1.3% | nt | nt | nt | nt | nt
Fc1ccc(SCc2ccnc(Cl)c2)cc1 | 2.3% | nt | nt | nt | nt | nt
Cc1ccc2[nH]cc(C(c3ccccc3)c3cccs3)c2c1 (configuration not stated) | -29.7% | 14.8% | nt | -10.8% | 10µM* | -44.7%
Cc1c(C)n(CC(O)CNc2ccccc2)c2ccccc12 (configuration not stated) | ? | 18.2% | 10.9% | -2.1% | 10µM* | -6.7%
CN(C)CCC1Sc2ccccc2Oc2ccccc21 (configuration not stated) | ? | -5.7% | 10.2% | -5.3% | ? | -19.8%[57.5 µM]
Cc1cc(C)cc(NC(=O)Nc2ccc(-n3ccc(C(F)(F)F)n3)cc2)c1 | 1.7% | -10.4% | 0.3% | 2.8% | 2.24µM* | i
CCOC(=O)C(CCCCCC(NC(C)=O)(C(=O)OCC)C(=O)OCC)(NC(C)=O)C(=O)OCC | -51.1% | nt | nt | nt | nt | nt
COc1ccc(OC)c(NC(=O)N(C)CCc2noc(C(=O)NCc3ccccc3)n2)c1 | 2.2% | nt | nt | nt | nt | nt
Cc1cccc(N(CC(=O)Nc2ccccc2C(F)(F)F)S(=O)(=O)c2ccccc2)c1C | 11.3% | -9.5% | -5.6% | 0.7% | 11.2µM* | i
COc1cccc(NC(=O)n2nc(N)cc2-c2ccc(Cl)cc2)c1 | 16.2% | 21.9% | -2.1% | 0.7% | 10µM* | i
COC(CNc1nc(-c2ccccn2)nc2c1c(C)nn2C)c1cccs1 (configuration not stated) | 23.5% | nt | nt | nt | nt | nt
Cc1ccc2nc(-c3ccsc3)c(NC3CCCC3)n2c1 | -3.6% | 1.58µM* | 7.2% | -1.3% | -26.8% | -0.3%
N#Cc1ccc(C(C(=O)NCc2ccccc2)n2c(=O)c(-c3cc4ccccc4[nH]3)nc3ccccc32)cc1 (configuration not stated) | -3.4% | nt | nt | nt | ? | -13.2%
Cc1ccc(OCCn2cc(C(=O)c3ccco3)c3ccccc32)cc1C | -17.6% | 1.1% | nt | -4.5% | 10µM* | -3.4%
CCOC(=O)c1c(C)n(C)c2ccc(O)c(CN(CC)CC)c12 | -11.3% | 22.8% | -8.3% | -4.4% | 6.8% | -41.4%
CCNC(=O)NC(=O)COC(=O)c1cc(-c2ccc(C)o2)nc2ccccc12 | 3.16µM* | nt | nt | nt | nt | nt
Cc1ccc2c(c1)c(C(=O)N1CCC3(CCNC(=O)CC3)CC1)nn2C | 36.2% | nt | nt | nt | nt | nt
Cc1ccc2c(CSc3nc(N)cc(N)n3)cc(=O)oc2c1C | -18.2% | nt | nt | nt | nt | nt

Compound activity deposited in PubChem BioAssay by National Center for Advancing Translational Sciences (NCATS).
